# IMPase Li cell = cell-permeable IMPase inhibitors with lithium potentiation. Potency, µM (doses to about 59.4 µM), without a hit: at the highest dose activity, negative = IMPase inhibition, usual class: inhibitors. CHO-M1 cells, IP1 TR-FRET (IP-One), carbachol + lithium. 210,000 compounds, 0.35% hits;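 also: IP1 builds up when IMPase is blocked and the TR-FRET signal falls; potency is read from the fitted curve at half-maximal effect; plate controls were basal vehicle for no effect and high inhibitor control for full effect; nearly all actives have a fitted effect of over 50% in size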
#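 Steps: plate 2000 CHO-M1 cells per well and culture 16–30 h; add compound and lithium; incubate 30 min, 37C; add d2-IP1 tracer and Eu cryptate anti-IP1 antibody in lysis buffer; read after 10 min at room temperature.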
# PNC assembly inh = blocks assembly of the perinucleolar compartment. activity change (PNC), negative = inhibition, % at 10 µM. AID 2417. 140,000 compounds, 3.1% hits. PC3M PTB-GFP, PNC prevalence imaging, 16 h; stronger effect = lower value;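 active = readout at or below -70, meaning at least 70% loss of cells showing the perinucleolar compartment, a nuclear body marking cancer cells; inconclusive = readout between -30 and a set limit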;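 also: plate controls were DMSO wells for no effect and camptothecin positive control wells for full effect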
#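 Read-out is percentage of cells bearing a perinucleolar compartment, from automated 20x imaging of fixed, Hoechst-stained PC3M PTB-GFP cells. Cells were seeded 4 h, then exposed 16 h to compound (23 nl of library stock) in duplicate plates.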
# IMPase cell inh = IMPase inhibition in cells | P97697 | CHO-M1 cells, IP1 accumulation, HTRF TR-FRET ratio | inhibition (IP1 accumulation), % at 46.1 µM | 120,000 tested, under 10 active | AID 901; active = well fitted curve in the direction sought with a large enough effect in the signal ratio, not every such curve was filed as active; inconclusive = small, poorly fitted or top-dose-only effect, or a change in a side signal; inactive = no such curve, though single readings can be large or run the other way; the % refers to the signal ratio;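 also: cells stimulated with carbachol in lithium chloride buffer; plate controls were DMSO basal wells for no effect and reference inhibitor wells for full effect; higher means more IMPase inhibition seen as more IP1 and lower FRET ratio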
#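 Elevated IP1 in lysates lowers TR-FRET signal (665/620 ratio and 620 channel reported). Cells were CHO-M1, given carbachol (50 uM as added) plus 50mM LiCl, pH 7.4, 30 min, 37C; compounds titrated up to 46 uM; AC50 by Hill equation.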
# 12-hLO inh = blocks human 12-lipoxygenase activity; AID 1452; Potency, µM (doses to about 57.1 µM), inactives show at the top dose activity change, negative = inhibition, usual class: inhibitors; 150,000 compounds, 0.12% hits; purified 12-hLO, xylenol orange hydroperoxide absorbance; P18054; also: potency is read from the fitted curve at half-maximal effect; nearly all actives have a fitted effect of over 55% in size
# Target sequence (P18054 whole entry, looked up): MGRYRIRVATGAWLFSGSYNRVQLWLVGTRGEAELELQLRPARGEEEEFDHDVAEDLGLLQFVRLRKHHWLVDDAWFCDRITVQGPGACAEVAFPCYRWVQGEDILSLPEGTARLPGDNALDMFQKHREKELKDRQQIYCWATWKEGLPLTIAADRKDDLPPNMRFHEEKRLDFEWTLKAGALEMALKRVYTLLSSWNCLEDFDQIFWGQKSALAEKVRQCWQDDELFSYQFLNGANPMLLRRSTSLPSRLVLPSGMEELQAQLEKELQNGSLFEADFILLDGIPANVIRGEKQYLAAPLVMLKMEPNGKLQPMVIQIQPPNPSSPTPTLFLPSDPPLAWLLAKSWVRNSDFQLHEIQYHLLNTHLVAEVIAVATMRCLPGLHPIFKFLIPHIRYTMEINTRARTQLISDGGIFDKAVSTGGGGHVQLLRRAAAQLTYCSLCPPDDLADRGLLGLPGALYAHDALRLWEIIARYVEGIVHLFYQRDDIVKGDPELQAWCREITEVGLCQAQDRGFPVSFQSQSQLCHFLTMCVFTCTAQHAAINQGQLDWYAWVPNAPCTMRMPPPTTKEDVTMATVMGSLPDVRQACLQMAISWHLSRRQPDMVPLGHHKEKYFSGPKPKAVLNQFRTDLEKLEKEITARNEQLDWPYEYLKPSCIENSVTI
#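 Hydroperoxide formation by human 12-lipoxygenase from 40 uM arachidonic acid was followed colorimetrically via ferric-xylenol orange complex, using the 573/405 nm absorbance ratio. Enzyme concentration was 150 nM, with 30 min reaction at room temperature.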
# * marks the source's active call; other numbers are inactive results; u = inconclusive; x = no result given; [ ] = dose if it differs, or a comment. Only a selection was taken, and hits are over-represented in it overall. Unless noted, calls follow the shape of the dose curve; as a rule, active = well fitted curve in the direction sought with a large enough effect; inconclusive = small, poorly fitted or top-dose-only effect, or another doubt; inactive = no such curve, though single readings can be large; an effect the other way counts as inactive or inconclusive. Unless noted, % is scaled to controls: 0 for no effect and ±100 for the full control effect.
SMILES,IMPase Li cell,PNC assembly inh,IMPase cell inh,12-hLO inh
CCOC(=O)c1c(C)n(OCc2ccccc2)c2ccc3c(no[n+]3[O-])c12,30.3%[38.3 µM],-80.0*,9.9,6.0%
O=C(/C=C/c1ccccc1)NCCSCc1ccccc1Cl,22.0%,-91.1*,-2.0,-0.8%
CCn1c(NC(=O)c2ccc(F)cc2)c2ccccc2nc1=O,-7.0%,24.5,-6.1,0.5%
O=C(CSc1nc2ccccc2o1)N1CCN(C(=O)c2ccco2)CC1,4.0%,-21.2,20.3,5.8%
Cc1ccc(CNC(=O)[C@H](C)[C@@H]2C[C@@]2(C)[C@@H](NC(=O)OCc2ccccc2)c2ccccc2)c(F)c1F,-2.7%,x,x,-1.9%
CCCC(C)NC(=S)Nc1cc(C)cc(C)c1 (stereo unspecified),-1.9%,x,x,x
COc1cc(-c2c(C#N)c(N)nc3c2CCCC3)cc(OC)c1OC,-2.4%,-100.0*,-8.7,0.8%
CO/N=C(\C(=O)N[C@@H]1C(=O)N2C(C(=O)O)=C(CSc3nc(=O)c(O)nn3C)CS[C@@H]12)c1csc(N)n1,x,x,-2.5,-4.2%
CCC(CC)n1[nH]c(=O)c2c(C)cc(C)nc21,2.0%,-81.8*,3.1,0.9%
COc1ccc(CNC(=O)Cn2cc([N+](=O)[O-])nc2C)cc1,-6.0%[38.3 µM],-85.9*,4.2,-14.8%
O=C(O)CN(c1ccccc1)S(=O)(=O)c1cc(C(F)(F)F)cc(C(F)(F)F)c1,5.9%,x,x,x
CCC(O)OC(O)CC (stereo unspecified),-8.8%,x,x,6.4%
N=c1ccn(CC(=O)c2ccc(-c3ccccc3)cc2)cc1,7.3%,x,x,x
Cc1ccc(O)c(N=CC2=C(O)c3ccccc3C2=O)c1,10µM*,u,u,-12.1%
Cc1noc(C)c1C(=O)N1CCN(c2cccc(Cl)c2)CC1,1.3%,x,x,x
O=C(Nc1ccc2c(c1)OCCO2)C1CCCN(S(=O)(=O)c2cccc3nsnc23)C1 (stereo unspecified),60.9%[38.3 µM],-113.4*,-5.4,-3.9%
CC(C)CCNC(=O)Cc1c(C(=O)O)[nH]c2ccc(Cl)cc12,x,0.0,-0.7,-4.5%
O=C(CCCNC(=O)/C(=C/c1ccccc1F)NC(=O)c1ccccc1)OCc1ccccc1,12.3%,-5.7,11.8,2.0%
C[C@@H](NC(=O)/C(C#N)=C/c1ccc(O)c(O)c1)c1ccccc1,15.7%,x,13.0,u
O=C(CNc1ccc(Br)cc1)NNC1=NCCC1,1.2%,-113.4*,x,2.2%
C[C@H](NC(=O)/C(C#N)=C/c1ccc(O)c(O)c1)c1ccccc1,64.2%,x,16.3,20µM*
COCCNC(=O)Cn1cnc2sc(C)c(S(=O)(=O)N3CCC(C)CC3)c2c1=O,x,-6.8,-1.8,-3.2%
Cc1cc(C)c(/C=C2/C(=O)Nc3ccccc32)[nH]1,x,x,12.4,-8.3%
Cc1c(C(=O)Nc2ccccc2)cn2c(nc3ccccc32)c1C#N,-15.3%,-80.1*,x,14.6%
CCNc1ccc(S(=O)(=O)N(C)C)cc1[N+](=O)[O-],-8.5%,x,x,x
SMILES,IMPase Li cell,PNC assembly inh,IMPase cell inh,12-hLO inh
Cn1c(CCNC(=O)c2ccco2)nc2cc(NC(=O)C3CCCCC3)ccc21,5.2%,-113.8*,6.9,-2.1%
Cc1cnc(NC(=O)COc2cccc3c2OC(C)(C)C3)s1,-4.9%[38.3 µM],-94.7*,2.1,6.4%
c1nc(NCC2(N3CCOCC3)CCCCC2)c2ccsc2n1,13.5%,-100.0*,9.5,3.4%
O=C(NC(=S)Nc1ccc(-c2nc3ncccc3o2)cc1)c1ccccc1F,-19.9%,x,x,x
COCCN(CCOC)S(=O)(=O)c1ccc(C(=O)Nc2nc(-c3ccccc3)c(C(=O)c3ccccc3)s2)cc1,-15.8%,-13.7,x,1.3%
C=CCN(CC=C)C(=S)NC(=O)c1ccc(OC)c(Br)c1,-2.5%[38.3 µM],-85.7*,-4.8,-15.1%
COC(=O)N/N=C\c1c(C)nn(-c2ccccc2)c1Cl,6.3%,-19.9,-1.3,-0.8%
CN(Cc1ccccc1)S(=O)(=O)c1cccc2cccnc12,6.6%[38.3 µM],u,12.2,12.4%
CC(NC(=O)/C(C#N)=C/c1ccc(Cl)c([N+](=O)[O-])c1)c1ccccc1 (stereo unspecified),2.9%,-100.0*,x,-25.2%
NC1=NC(=O)C2(COC(c3ccncc3)OC2)S1 (stereo unspecified),-1.1%,x,x,x
COC(=O)c1ccccc1NC(=O)CSc1n[nH]c(C)n1,4.1%,-100.0*,1.9,15.4%
Cc1cccc(NC(=O)Cn2cnc3sc(C)c(S(=O)(=O)N4CCC(C)CC4)c3c2=O)n1,-25.4%,-100.0*,5.8,5.3%
Cn1c(CCNC(=O)c2ccco2)nc2cc(NC(=O)NC3CCCCC3)ccc21,23.0%[38.3 µM],u,6.2,3.3%

# From PubChem BioAssay
